Assay results reported in PubChem BioAssay.

Tests used:
[1] = molecular target: Tumor necrosis factor receptor superfamily member 10B (Homo sapiens) (UniProt O14763); assay: viability loss of caspase-8 NB7 cells with TRAIL – with/without TRAIL, luminescence panel, confirmation (AID 651596); settings: NB7 neuroblastoma + caspase-8, TRAIL sensitization, NB7 Caspase-8, with TRAIL, mean of runs, at 10 µM, stronger effect = higher value
[2] = as above; settings: NB7 neuroblastoma + caspase-8, without TRAIL, NB7 Caspase-8, without TRAIL, mean of runs, at 10 µM

Sequence of Tumor necrosis factor receptor superfamily member 10B (Homo sapiens) (O14763 whole entry, looked up): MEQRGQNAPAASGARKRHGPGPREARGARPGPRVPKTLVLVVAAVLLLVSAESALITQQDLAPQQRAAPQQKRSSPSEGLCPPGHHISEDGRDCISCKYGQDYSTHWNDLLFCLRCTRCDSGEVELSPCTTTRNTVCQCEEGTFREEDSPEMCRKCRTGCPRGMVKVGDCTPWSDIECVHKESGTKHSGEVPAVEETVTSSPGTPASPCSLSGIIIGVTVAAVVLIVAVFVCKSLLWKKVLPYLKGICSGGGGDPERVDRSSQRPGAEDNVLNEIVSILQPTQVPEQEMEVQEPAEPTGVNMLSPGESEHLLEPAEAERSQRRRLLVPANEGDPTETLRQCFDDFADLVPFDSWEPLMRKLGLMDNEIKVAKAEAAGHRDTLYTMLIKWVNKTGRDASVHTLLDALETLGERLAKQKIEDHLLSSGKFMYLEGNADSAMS

SMILES | activity [1] | activity [2]
C/C(=N\NC(=O)c1ccc(Cl)cc1)c1ccccn1 | 32.2% | 51%
Brc1ccc(-c2cn3ccccc3n2)cc1 | 50.8% | 62.2%
COc1ccc(CC(=O)Nc2cccc(-c3nnc(-c4ccccc4)o3)c2)cc1OC | 78.9% | 59.8%
O=c1c2ccccc2oc2ccc(-c3ccc4cc[nH]c4c3)cc12 | 36.5% | 35.8%
C=Cc1ccc(Cn2c(C)c(C(=O)NCc3ccc(Cl)c(Cl)c3)sc2=O)cc1 | 91.2% | 68%
C(/C=C/c1ccccn1)=C\c1ccccc1 | 7.58% | 14.6%
Cc1ccc(C(C#N)=Cc2ccc3c(c2)OCO3)cc1 | 68.5% | 65.2%
C#CC(=O)N(c1ccc(OC)c(OC)c1)C(C(=O)NC1CCCC1)c1cccs1 (centres undefined) | 99.3% | 99.5%
CCOc1ccc(/C=C/C(=O)c2c(O)cc(C)oc2=O)cc1 | 74.8% | 77.8%
Cc1nn(-c2ccccc2)c(Cl)c1CN(C(=O)CCl)c1ccc(Cl)cc1 | 99.3% | 99.6%
CC(C)C[C@H](NC(=O)c1nc[nH]c1C(=O)N[C@@H](CCCCNC(=O)OC(C)(C)C)C(=O)OC(C)(C)C)C(=O)OC(C)(C)C | 84.7% | 68.1%
CC(C)N(CC(=O)Nc1ccc(Cl)cc1C(F)(F)F)C(=O)CCl | 99.4% | 96.2%
Cc1ccc2sc(NC(=O)CSc3nc(C)cc(C)c3C#N)nc2c1 | 71.5% | 57.3%
Cc1cc(C)cc(NC(=O)/C(C#N)=C/c2cn(CC(=O)NCc3ccco3)c3ccccc23)c1 | 62.1% | 77.7%
Cc1ccc(-c2nc(NC(=O)c3nn(C)cc3[N+](=O)[O-])sc2C)cc1C | 98.1% | 99.1%
O=C(Nc1ccc2c(c1)OCCO2)C(=O)c1c[nH]c2ccccc12 | 83.2% | 90.5%
COc1ccc2nc(-c3ccc(F)cc3)sc2c1 | 68.2% | 65.7%
N/C(Cc1ccc(Cl)cc1)=N\OC(=O)c1cccc2ccccc12 | 99% | 97.5%
CCc1ccc(C2=NNC(=Nc3cccc(S(=O)(=O)N(C)C)c3)SC2)cc1 | 76.8% | 75%
COc1ccc(-c2cc(-c3ccccc3)c(C#N)c(S(C)(=O)=O)n2)cc1 | 79.3% | 96.9%
CCOc1ccc(OCC(=O)Nc2cccc(S(=O)(=O)NC3=NCCC3)c2)cc1 | 68.9% | 64.6%

SMILES | activity [1] | activity [2]
O=C(CCl)Nc1c(C(=O)Nc2ccc3c(c2)OCCO3)oc2ccccc12 | 93.3% | 90.3%
COc1ccc(S(=O)(=O)N2CCN(c3ccc4nnc(-c5ccccc5)n4n3)CC2)cc1 | 58% | 66.5%
COc1ccc(-c2cc(C(=O)N3CCOCC3)no2)cc1 | 50.8% | 49.9%
CC(C)c1ccc(/C=C/c2ccc(=O)n(C)n2)cc1 | 68.1% | 66.6%
N/C(=N\OC(=O)c1ccccc1Cl)c1cccnc1 | 67.2% | 70.6%
C/C(Cn1nnc([N+](=O)[O-])n1)=N\NC(=O)c1ccccc1O | 43.8% | 51%
O=C(Nc1ccc2c(c1)OCCO2)c1cc2ccccc2o1 | 82% | 76.8%
CC(=O)N1CCc2c(sc(NC(=O)c3ccc([N+](=O)[O-])o3)c2C(N)=O)C1 | 51.4% | 90.9%
C(=N\NC1=Nc2cccc3cccc1c23)/c1ccccc1 | 34.3% | 14.2%
Nc1c(-c2ccccc2)cnc2c(-c3ccccc3)cnn12 | 73.7% | 77.2%
NC(CCc1ccccc1)c1csc(NC(=O)Nc2ccccc2Oc2ccccc2)n1 (centres undefined) | 79% | 93%
CC(C)CC(/C(O)=C(\C#N)c1nc2ccccc2[nH]1)N1C(=O)c2ccccc2C1=O (centres undefined) | 66.3% | 61.7%
Cc1ccc(C(=O)Nc2ccc3ccccc3n2)cc1 | 58.6% | 58.2%
Cc1cccc(C(=O)Nc2ccc(C(=O)Nc3ccc(O)cc3)cc2)c1 | 79.9% | 89.1%
O=C(CN1CCN(S(=O)(=O)c2ccc(F)cc2)CC1)Nc1ccc(Cl)c(C(F)(F)F)c1 | 24.1% | 31.8%
N/C(=N\OC(=O)COc1ccc(Cl)cc1Cl)c1ccccn1 | 37% | 52.3%
CCc1ccc2nc(N(CCCN(C)C)C(=O)c3ccc(S(=O)(=O)N4CCCc5ccccc54)cc3)sc2c1 | 38.9% | 63.9%
Cc1c(Cl)cccc1Nc1nc(N)nc(CSc2ncccn2)n1 | 91.8% | 92.3%
C/C(=N\NC(=O)COc1ccc(C(C)(C)C)cc1)c1ccc(-n2ccnc2)cc1 | 63.5% | 49.1%
Cc1nn(-c2ccccc2)c(C)c1/C=N/NC(=O)c1cc(-c2ccc(Cl)s2)[nH]n1 | 70.1% | 72.8%
O=C1Nc2ccccc2N(C(=O)c2c(F)cccc2F)C1c1nc2ccccc2[nH]1 (centres undefined) | 47.6% | 60.3%
